We go through 40 compounds from PubChem BioAssay (Tox21).

Results filed as inconclusive are left out. Active and inactive are the calls of the source. Calls follow the shape of the dose curve; as a rule, active = well fitted cell-killing curve with a large enough effect in the repeat runs; inconclusive = weak or mixed curves, or effect the other way; inactive = flat fitted curve, though single readings scatter.
% is scaled to controls: 0 for no effect and ±100 for the full control effect; potency is read from the fitted curve at half-maximal effect.

The nature of the test: qHTS RealTime-Glo MT Cell Viability Assay in HEK293 cells - 32 hour (AID 1224868). Also: nearly all actives have a fitted effect of over 50% in size. As to activity change, negative = cytotoxic: top concentration of the series differs between compounds. The following applies: RealTime-Glo luminescence; series mostly up to 76.8 µM; activity change, negative = cytotoxic: at the top concentration. An excerpt:
National Center for Advancing Translational Sciences [NCATS]
NIH Chemical Genomics Center [NCGC]
U.S. Environmental Protection Agency [EPA]
National Institutes of Environmental Health Sciences [NIEHS]
National Toxicology Program [NTP]
U.S. Food and Drug Administration [FDA]
Measure of cell viability is critical in the cell-base assay. Analysis of cell viability is necessary for the characterization of cell responses to cytotoxic drugs and environmental stress. A RealTime-Glo MT Cell Viability Assay to monitor cell viability in real time of continues cell culture during 40 hours of compound treatment was used to screen Tox21 10K library compounds in Hek293 cells. The RealTime-Glo MT Cell Viability Assay is a nonlytic, homogeneous, bioluminescent method to measure cell viability in real time using a simple, plate-based method. The assay involves adding NanoLuc luciferase and a cell-permeant prosubstrate to cells in culture. Viable cells reduce the proprietary prosubstrate to generate a substrate for NanoLuc luciferase. This substrate diffuses from cells into the surrounding culture medium, where it is rapidly used by the NanoLuc Enzyme to produce a luminescent signal. The signal correlates with the number of viable cells, making the assay well suited for cytotoxicity studies.
Tox21 Assay Protocol Summary:
The mixture of Hek293 cell suspension and reagents were dispensed at 600cells/6 ul/well in 1536-well tissue culture treated black solid bottom plates using a Multidrop dispenser. After the assay plates were incubated at a 37 C/5% CO2 incubator for 5 hours, 23 nL of compounds dissolved in DMSO, positive and negative controls was transferred to the assay plate by a pintool work station. The plates were incubated at 37 C for 40 hours. The luminescence intensity were measured at 0h, 8h, 16h, 24h, 32h and 40h time points using ViewLux plate reader during compound treatment.
Consider `CCCCNc1cc(C(=O)O)cc(S(N)(=O)=O)c1Oc1ccccc1`, for which the “activity change, negative = cytotoxic” value is -0.501% [at 35.3 µM] (inactive). The same measure, in the same setting: the value for `CCOC(=O)CS` was 2.54% (inactive). Same read-out and setting: the value for `CS(=O)(=O)c1ccc([C@@H](O)[C@@H](CF)NC(=O)C(Cl)Cl)cc1` was 8.72% [at 35.3 µM] (inactive); that for `CCOC(=O)C1CC(=O)C(=C(O)C2CC2)C(=O)C1` (stereo not given) was 3.45% (inactive); that for `CC(C)O` was 1.02% (inactive). As to `Cc1nc(-c2ccccn2)ncc1C(=O)Nn1cc(C)c2cc(F)ccc21`, the Potency is 1.55 µM (active).

With `O=C(O[C@@H](C(=O)O)[C@@H](OC(=O)c1ccccc1)C(=O)O)c1ccccc1`, the “activity change, negative = cytotoxic” value is -0.0819% (inactive). Take `CC(C)=CCC[C@](C)(O)[C@@H]1CC=C(C)CC1`: the “activity change, negative = cytotoxic” value is -7.03% (inactive). As to `C=O`, the “activity change, negative = cytotoxic” value is 2.12% (inactive). The same measure, in the same setting: to `C[C@@H](N)C(=O)O` belongs 3.05% [at 35.3 µM] (inactive); to `Clc1cccc(-c2cc(Cl)cc(Cl)c2)c1`, -13.5% (inactive).

Regarding `COc1cc(N)c(Cl)cc1C(=O)NC1CCN(Cc2ccccc2)CC1`, the Potency was 19 µM (active).

Regarding `CCCCCCCCOC(=O)CCCCCCCCC(=O)OCCCCCCCC`, the “activity change, negative = cytotoxic” value was 2.2% (inactive). Take `CCOC(=O)COc1ccc2c(c1)CC(NCC(O)c1cccc(Cl)c1)CC2` (stereo not given): the “activity change, negative = cytotoxic” value was -21.1% (inactive). Still for that read-out and setting: the value for `Nc1cccc(S(=O)(=O)O)c1` was 6.78% (inactive). The same measure, in the same setting: to `CC(C)S` belongs 1.71% (inactive); to `C=C(C)C(=O)OCCOP(=O)(O)O`, 13.1% (inactive); to `Cc1ccc(C(C)C)cc1O`, -19.9% (inactive).

`Cc1c(N)cccc1N`: the “activity change, negative = cytotoxic” value is 10.5% (inactive). The same measure, in the same setting: to `CCCCCCCOC(=O)CCC` belongs 5.28% (inactive); to `O=C(O)c1ccccc1Nc1cc(Cl)ccc1C(=O)O`, 3.41% [at 15.8 µM] (inactive).

For the compound `CCOc1ccc2nc(N)sc2c1`, the “activity change, negative = cytotoxic” value was -0.597% (inactive). Same read-out and setting: to `CC/C=C\CCOC(=O)CCCCC` belongs -9.08% (inactive); to `CCN(O)CC`, 12% (inactive); to `CN1CCN(N)CC1`, 2.92% [at 35.3 µM] (inactive).

Turning to `CC1=NN(c2cc(Cl)c(S(=O)(=O)O)cc2Cl)C(=O)C1N=Nc1ccc(S(=O)(=O)O)cc1` (stereo not given), the “activity change, negative = cytotoxic” value is 0.165% (inactive). Same read-out and setting: the value for `FC(F)(F)C(F)(F)C(F)(F)C(F)(F)C(F)(F)C(F)(F)C(F)(F)C(F)(F)Br` was 0.0215% [at 35.3 µM] (inactive); that for `CCc1nnc(NS(=O)(=O)c2ccc(N)cc2)s1` was 8.15% [at 35.3 µM] (inactive); that for `COC(C)CCO` (stereo not given) was 0.786% (inactive).

In the case of `CCCCCOc1ccc(C2SC(=O)NC2=O)cc1OCC` (stereo not given), the “activity change, negative = cytotoxic” value is -9.86% [at 35.3 µM] (inactive). Take `CCCCC1CCC(=O)O1` (stereo not given): the “activity change, negative = cytotoxic” value was -1.3% (inactive). Still for that read-out and setting: to `CCCCNC(=S)NCCCC` belongs -7.07% (inactive). Same read-out and setting: the value for `O=C1CCN(c2ccccc2)N1` was 9.61% (inactive); that for `CC(C)(CO)[C@@H](O)C(=O)NCCC(=O)O` was 6.55% (inactive); that for `Cc1ccsc1C(=CCCN1CCC[C@@H](C(=O)O)C1)c1sccc1C` was -0.764% [at 35.3 µM] (inactive). The same measure, in the same setting: to `CNCCC(Oc1ccccc1OC)c1ccccc1` (stereo not given) belongs -21.9% [at 35.3 µM] (inactive); to `CCCCCCn1c(=O)c2c(ncn2C)n(C)c1=O`, -1.46% [at 35.3 µM] (inactive). With `CC(C)c1ccccc1`, the “activity change, negative = cytotoxic” value is 0.134% (inactive). Still for that read-out and setting: the value for `COC(=O)c1ccc(OC)cc1` was -0.675% (inactive); that for `CCOc1ccc(OCC)c(Cl)c1` was 10.3% (inactive).
